Compound activity (PubChem BioAssay)
POLI inh: inhibitors of human DNA polymerase iota. AID 588590. Pol iota fluorescent replication assay, 10 min. Q9UNA4. Potency, µM (titrated, usually from 115 µM), for the others: at the highest dose activity, negative = inhibition, most hits filed as inhibitors. 390,000 compounds, 1% hits; note: potency is the fitted concentration of half-maximal effect
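Pol iota at 10 nM preincubated 15 min with compounds at room temperature; reaction started with fluorescent substrate, 50 nM final. Fluorescence read kinetically at 0 and 10 min; buffer-only wells as negative control.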
Pol kappa inh: inhibitors of human DNA polymerase kappa | Q9UBT6 | purified Pol kappa, fluorescent DNA synthesis assay, 10 min | Potency, µM (top dose mostly 107 µM), for inactives: at the highest dose activity, negative = inhibition, most hits filed as inhibitors | 400,000 compounds, 0.53% hits | AID 588579; note: potency is the fitted concentration of half-maximal effect; % is set by controls: 0 for no effect and ±100 for the full control effect
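Readout: fluorescence, taken kinetically at 0 and 10 min. Conditions: 10 nM Pol kappa, 15 min RT compound preincubation, 50 nM substrate final. Controls: enzyme-free buffer wells.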
POLB inh: inhibitors of human DNA polymerase beta. P06746. Pol beta primer extension/strand displacement, fluorescence kinetic. Potency, µM (highest dose often 114 µM), for the others: at the highest dose activity change, negative = inhibition, actives largely listed as inhibitors. 340,000 compounds, 1.3% hits. AID 485314; note: potency is the fitted concentration of half-maximal effect; % is set by controls: 0 for no effect and ±100 for the full control effect
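Enzyme-only controls used 10 nM Pol beta; buffer lacking enzyme served as negative control. Compound preincubated 15 min, then 50 nM substrate added; 0 and 10 min reads at room temperature.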
POLH inh: DNA polymerase eta (human) inhibition; Potency, µM (top dose mostly 114 µM), for inactives: top-dose activity change, negative = inhibition, usual class: inhibitors; 390,000 compounds, 1.2% hits; Q9Y253; recombinant Pol eta, fluorescent DNA replication assay; note: potency is the fitted concentration of half-maximal effect; % is set by controls: 0 for no effect and ±100 for the full control effect
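Pol eta (10 nM) was preincubated with compounds for 15 min at room temperature, after which fluorescent replication substrate (50 nM final) was added to start the reaction. Fluorescence was read kinetically at 0 and 10 min.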
FEN1 inh: human FEN1 inhibition; P39748; Potency, µM (highest dose often 114 µM), inactives show at the highest dose activity change, negative = inhibition, usual class: inhibitors; 390,000 compounds, 0.35% hits; Recombinant FEN1 flap cleavage, fluorescence, 15 min; note: potency is the fitted concentration of half-maximal effect; % is set by controls: 0 for no effect and ±100 for the full control effect; nearly all actives have a fitted effect of over 65% in size
Target sequence (P39748 whole entry, looked up): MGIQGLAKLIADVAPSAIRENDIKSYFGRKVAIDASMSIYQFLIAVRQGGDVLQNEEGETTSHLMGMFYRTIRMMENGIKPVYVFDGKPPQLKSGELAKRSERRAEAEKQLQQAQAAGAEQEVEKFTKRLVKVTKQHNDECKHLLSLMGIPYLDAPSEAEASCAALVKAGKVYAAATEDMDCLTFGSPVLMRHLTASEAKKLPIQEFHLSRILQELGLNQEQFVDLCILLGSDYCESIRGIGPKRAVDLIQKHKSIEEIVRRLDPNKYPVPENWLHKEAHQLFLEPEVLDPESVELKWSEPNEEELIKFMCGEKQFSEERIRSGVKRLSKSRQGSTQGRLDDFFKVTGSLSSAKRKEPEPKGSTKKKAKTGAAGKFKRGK
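In this screen, 50 nM flap DNA substrate was added to 10 nM FEN1 pretreated with compound for 15 min at room temperature; cleavage was followed with reads at 0 and 15 min, and Hill fitting gave concentration–response parameters.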
PI5P4K alpha inh: PI5P4K alpha (human) kinase inhibition | max response, % | P48426 | AID 652105 | 330,000 compounds, 1.2% hits | PI5P4Kalpha enzyme, ADP-Glo luminescence, 60 min; active compounds read low; active = max response of -50% or lower; inconclusive = between -30% and -50%; inactive = -30% or higher; note: value at the top dose of about 77 µM; % is set by controls: 0 for no effect and ±100 for the full control effect
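Luminescence from ADP-Glo served as readout of PI5P4Kalpha activity in a qHTS format. Reaction: enzyme, substrate, compound, ATP at 5 microM final, 60 min at RT.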
Starred values were filed as active, the others as inactive; ? = inconclusive; . = no result shown; ! = not confirmed by another sample; [ ] = remark or other dose. The list is not random: actives were taken first. Their share in the collection is about 2.8%. Unless noted, calls come from the whole dose curve; as a rule, active = well fitted curve in the direction sought with a large enough effect; inconclusive = small, poorly fitted or top-dose-only effect, or another doubt; inactive = no such curve, though single readings can be large; an effect the other way counts as inactive or inconclusive.

SMILES	POLI inh	Pol kappa inh	POLB inh	POLH inh	FEN1 inh	PI5P4K alpha inh
Cn1c(NC(=O)c2ccc(F)cc2)nc2ccccc21	89.1µM*	-14.0%	4.5%	-16.6%	-4.2%	-3.8
CC(C)(C)N1NC2(CCCCC2)NC1=S	27.4%	3.6%	9.3%	-1.1%	2.3%	-58.1*
COc1cc(OC)c(NC(=O)Cn2c(=O)nc(-c3ccccc3)c3ccccc32)cc1Cl	?	-15.8%	6.9%	-28.2%	-0.8%	.
Cc1cccc(NS(=O)(=O)c2ccc(C(=O)N3CC(C)OC(C)C3)cc2)c1C (centres undefined)	55.5%	8.4%	.	-4.6%	3.9%	0.7
O=C(N/N=C/c1ccccc1C(=O)O)c1cc(-c2ccc3c4c(cccc24)CC3)n[nH]1	56.2%	-3.9%	56.2µM*	?	-23.6%	-10.9
CC(C)(C)OC(=O)NCC(=O)Oc1cc2oc(=O)cc(-c3ccccc3)c2cc1Cl	7.0%	-3.7%	-13.5%	-11.8%	11.0%	-72.4*
CN(C)c1ccc(C(=O)OCC(=O)Nc2ccc(S(N)(=O)=O)cc2)cc1	?	50.1µM*	?	?	?	3.2
O=c1oc2ccc3ccccc3c2cc1-c1nnc(Nc2ccccc2)s1	8.7%	-4.5%	7.6%	-7.9%	-4.6%	.
CCn1cc2nc(SCC(=O)Nc3ccccc3C(F)(F)F)n(Cc3ccc(C)cc3)c(=O)c2n1	44.7µM*	?	10µM*	-20.3%	?	.
COc1cc(/C=C(\C#N)C(=O)Nc2cccc(C(=O)O)c2)ccc1OCc1ccc(C)cc1	63.3%	-10.8%	?	-18.4%	-20.8%	-24.2
O=C(O)Cc1sc(Nc2cccc3ccccc23)nc1-c1ccc(Cl)cc1	178.1%	-13.1%	?	79.4µM*	1.3%	0.0
O=C1c2cccc3c(O)ccc(c23)C(=O)N1c1ccc(Cl)cc1	?	-26.5%	-24.0%	-18.4%	-18.6%	?
CCOc1ccc(OCC(=O)NCCS(=O)(=O)N2CCN(c3ccccc3F)CC2)cc1	22.6%	-8.1%[60.1 µM]	-10.9%	-14.4%	-0.3%	.
O=c1c2cc(F)ccc2sn1-c1ccccc1Cl	.	.	.	0.4%	.	-84.0*
CCN1CCCC1CNCc1cccc(OC)c1OCc1ccccc1F (centres undefined)	89.1µM*	-1.9%	1.6%	-0.8%	-0.3%	.
CC(=NNC(=O)c1ccc(NS(=O)(=O)c2ccc(Br)cc2)cc1)c1cccnc1	72.2%	-0.9%	.	-9.7%	0.9%	-52.6*
Oc1ccc2c(c1)OC(c1ccc(O)c(O)c1)C(O)C2 (centres undefined)	.	10µM*	.	.	.	.
CCOC(=O)c1c(NC(=O)COc2ccc(Cl)cc2Cl)sc2c1CCCCC2	17.0%	-17.6%	-1.4%	-18.6%	-3.9%	.
CCOCCCNC(=O)C1CCN(c2cc(C)nc3c(-c4ccc(Cl)cc4)c(C)nn23)CC1	16.0%	-6.9%	18.1%	-16.6%	-6.7%	.
CC(C)(C)n1ncc2c(=O)n(Cc3ccc(Cl)cc3C(F)(F)F)cnc21	-22.0%	-11.5%	.	.	6.8%	.
Clc1cccc(N/N=C/c2ccc(N3CCOCC3)cc2)c1	24.9%	-0.2%	23.0%	?	-9.8%	6.0
CCCCn1nnnc1C1(C)CCC(=O)N1CCOc1ccccc1 (centres undefined)	.	.	.	.	.	-1.6
O=C(Nc1ccc2c(c1)nc1n2CCSC1)c1ccco1	31.6µM*	-36.5%	11.2µM*	?	-2.3%	?
O=S1(=O)CCC(n2ncc3c2/C(=C/c2ccccc2)CC3)C1 (centres undefined)	59.5%	-13.6%	-21.8%	-8.5%	13.4%	-14.0
CSCc1ccc(C(=O)NCC(c2cccs2)N2CCOCC2)cc1 (centres undefined)	28.1%	-4.3%	.	-9.8%	-4.5%	-7.4
SMILES	POLI inh	Pol kappa inh	POLB inh	POLH inh	FEN1 inh	PI5P4K alpha inh
O=C(N/N=C/c1ccc([N+](=O)[O-])o1)c1cc(-c2ccncc2)nc2ccccc12	?	?	?	89.1µM*	-7.3%	.
COc1cccc(C(=O)N2CCC2(C)C(=O)O)c1 (centres undefined)	.	.	.	.	.	0.4
CCc1nn(CC(=O)NCCCN(CC)CC)c(=O)c2cc3sc(C)cc3n12	53.8%	-11.3%	27.5%	-19.5%	-4.2%	6.4
N#Cc1cccc(C#N)c1Oc1ccc(S(=O)(=O)Nc2ccc(Cl)cc2)cc1	19.1%	-0.7%	17.1%	-8.9%	-6.2%	-21.7
Cc1ncc(CO)c2c1Oc1nc(-c3ccc(F)cc3)nc(SCc3ccc(F)cc3Cl)c1C2	11.4%	-28.5%	50.1µM*	-8.6%	-2.3%	.
CCCOc1ccc(OC(=O)c2sc3ncn(Cc4cccc(F)c4)c(=O)c3c2C)cc1	18.5%	-23.8%[60.1 µM]	8.5%	-15.7%	4.4%	.
C[C@H]1CN([C@@H](C)CO)C(=O)CCCn2nncc2CO[C@@H]1CN(C)C(=O)c1ccc2ccn(C)c2c1	.	.	.	-5.5%	.	-3.9
Cc1c(OCC(=O)NC(Cc2ccc(Cl)cc2)C(=O)O)ccc2c1oc(=O)c1ccccc12 (centres undefined)	4.7%	-17.4%	-0.2%	50.1µM*	?	0.1
O=C(NCc1ccccc1)C(c1cc2ccccc2o1)n1c(=O)c(-c2ccccc2)nc2ccccc21 (centres undefined)	.	.	.	.	.	-2.5
Nc1nc2ccc([N+](=O)[O-])c(N)c2s1	-0.4%	-19.4%	9.2%	2.7%	-12.0%	-57.8*
COC(=O)c1ccccc1NC(=O)c1cc2nc(-c3ccc(OC)cc3)cc(C(F)(F)F)n2n1	-2.4%	-9.3%	40.0%	0.4%	-4.8%	.
COc1ccc(-c2ccc(OC)c(OC)c2OC)c(OC)c1OC	7.6%	-5.2%	.	-10.0%	1.6%	11.9
Cn1cccc1-c1cc2n(n1)CCC(=O)N2CCCC(=O)NCc1cccc(Cl)c1	3.3%	-6.5%[60.1 µM]	-24.0%	-16.2%	-4.3%	.
CCOc1ccccc1N(CC(=O)NCCSCc1ccco1)S(=O)(=O)c1ccccc1	?	?	28.2µM*	?	1.4%	-6.2
COc1ccccc1NCC(=O)c1ccc(C)c(C)c1	-3.0%	-10.6%	-0.5%	-11.7%	8.9%	0.1
CC1=Nc2ccccc2/C1=C\c1nc(-c2ccc(C(F)(F)F)cc2)oc1O	8.91µM*	-13.0%	15.7%	54.7%	-8.6%	.
CCCCN1C[C@H](COC(=O)CCC)Oc2cccc(F)c2S1(=O)=O	19.6%	-14.6%	.	-18.1%	-17.1%	0.6
CC(=O)Nc1cccc(-c2nc3ccc(NC(C)=O)cc3[nH]2)c1	?	?	44.7µM*	?	?	-1.8
